Reference: PubChem BioAssay AID1159580 (chemical genetic matrix, 2015)
In all, about 5,500 compounds went through this assay and about 2,000 (36%) were called active. Roughly 18% stayed inconclusive and do not appear here. Rule as the data show it: active = normalized growth mostly below about 0.91 (no sharp cut-off); inconclusive = no clear call, values can overlap the other calls; inactive = mostly above about 0.92. The list shows a part of the results.

Test: chemical genetic growth profiling, strain panel (AID 1159580);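 also: tested at 20 µM; growth read once vehicle control cultures reached saturation at 30 °C; 1 = growth at the plate median or of vehicle wells; lower values mean less growth of the strain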
Conditions: growth OD

Measured: normalized growth

Cc1c(Cl)cccc1Nc1ccccc1C(=O)O
active: S. cerevisiae deletion strains, locus YJR075W, strain HOC1, stronger effect = lower value 0.852 | S. cerevisiae deletion strains, locus YKL009W, strain mrt4, stronger effect = lower value 0.788 | S. cerevisiae deletion strains, locus YKL085W, strain MDH1 (second series), stronger effect = lower value 0.922 | S. cerevisiae deletion strains, locus YKL085W, strain MDH1, stronger effect = lower value 0.922 | S. cerevisiae deletion strains, locus YKL160W, strain elf1, stronger effect = lower value 0.764 | S. cerevisiae deletion strains, locus YKL190W, strain CNB1, stronger effect = lower value 0.863 | S. cerevisiae deletion strains, locus YKR001C, strain vps1, stronger effect = lower value 0.52 | S. cerevisiae deletion strains, locus YKR026C, strain gcn3, stronger effect = lower value 0.79 | S. cerevisiae deletion strains, locus YKR091W, strain srl3, stronger effect = lower value 0.829 | S. cerevisiae deletion strains, locus YLL001W, strain dnm1, stronger effect = lower value 0.814 | S. cerevisiae deletion strains, locus YLL026W, stronger effect = lower value 0.831 | S. cerevisiae deletion strains, locus YLL041C, strain sdh2, stronger effect = lower value 0.818 | S. cerevisiae deletion strains, locus YLR027C, strain aat2, stronger effect = lower value 0.819 | S. cerevisiae deletion strains, locus YLR039C, strain RIC1, stronger effect = lower value 0.537 | S. cerevisiae deletion strains, locus YLR058C, strain SHM2, stronger effect = lower value 0.849 | S. cerevisiae deletion strains, locus YLR102C, strain apc9, stronger effect = lower value 0.788 | S. cerevisiae deletion strains, locus YLR113W, strain HOG1, stronger effect = lower value 0.566 | S. cerevisiae deletion strains, locus YLR221C, strain rsa3, stronger effect = lower value 0.777 | S. cerevisiae deletion strains, locus YLR258W, strain gsy2, stronger effect = lower value 0.831 | S. cerevisiae deletion strains, locus YLR262C, strain YPT6 (second series), stronger effect = lower value 0.48 | S. cerevisiae deletion strains, locus YLR262C, strain YPT6, stronger effect = lower value 0.491 | S. cerevisiae deletion strains, locus YLR268W, strain sec22, stronger effect = lower value 0.724 | S. cerevisiae deletion strains, locus YLR320W, strain mms22, stronger effect = lower value 0.59 | S. cerevisiae deletion strains, locus YLR330W, strain CHS5, stronger effect = lower value 0.82 | S. cerevisiae deletion strains, locus YLR342W, strain FKS1 (second series), stronger effect = lower value 0.671 | S. cerevisiae deletion strains, locus YLR342W, strain FKS1, stronger effect = lower value 0.795 | S. cerevisiae deletion strains, locus YLR370C, strain arc18, stronger effect = lower value 0.808 | S. cerevisiae deletion strains, locus YLR371W, strain rom2, stronger effect = lower value 0.838 | S. cerevisiae deletion strains, locus YLR384C, strain iki3, stronger effect = lower value 0.832 | S. cerevisiae deletion strains, locus YLR418C, strain cdc73, stronger effect = lower value 0.591 | S. cerevisiae deletion strains, locus YML016C, strain PPZ1, stronger effect = lower value 0.857 | S. cerevisiae deletion strains, locus YML032C, strain rad52, stronger effect = lower value 0.792 | S. cerevisiae deletion strains, locus YML120C, strain ndi1, stronger effect = lower value 0.723 | S. cerevisiae deletion strains, locus YML124C, strain tub3, stronger effect = lower value 0.787 | S. cerevisiae deletion strains, locus YMR058W, strain fet3, stronger effect = lower value 0.79 | S. cerevisiae deletion strains, locus YMR078C, strain ctf18, stronger effect = lower value 0.761 | S. cerevisiae deletion strains, locus YMR125W, strain sto1, stronger effect = lower value 0.781 | S. cerevisiae deletion strains, locus YMR129W, stronger effect = lower value 0.823 | S. cerevisiae deletion strains, locus YMR205C, strain PFK2, stronger effect = lower value 0.673 | S. cerevisiae deletion strains, locus YMR223W, strain ubp8, stronger effect = lower value 0.795 | S. cerevisiae deletion strains, locus YMR231W, strain pep5, stronger effect = lower value 0.813 | S. cerevisiae deletion strains, locus YMR263W, strain SAP30, stronger effect = lower value 0.824 | S. cerevisiae deletion strains, locus YMR307W, strain GAS1, stronger effect = lower value 0.557 | S. cerevisiae deletion strains, locus YNL067W, strain RPL9B, stronger effect = lower value 0.846 | S. cerevisiae deletion strains, locus YNL071W, strain lat1, stronger effect = lower value 0.569 | S. cerevisiae deletion strains, locus YNL153C, strain GIM3, stronger effect = lower value 0.849 | S. cerevisiae deletion strains, locus YNL183C, strain NPR1, stronger effect = lower value 0.641 | S. cerevisiae deletion strains, locus YNL209W, strain ssb2, stronger effect = lower value 0.869 | S. cerevisiae deletion strains, locus YNL233W, strain BNI4, stronger effect = lower value 0.797 | S. cerevisiae deletion strains, locus YNL248C, strain rpa49, stronger effect = lower value 0.886 | S. cerevisiae deletion strains, locus YNL271C, strain bni1, stronger effect = lower value 0.919 | S. cerevisiae deletion strains, locus YNL298W, strain CLA4, stronger effect = lower value 0.842 | S. cerevisiae deletion strains, locus YNL307C, strain MCK1, stronger effect = lower value 0.437 | S. cerevisiae deletion strains, locus YNL322C, strain KRE1 (second series), stronger effect = lower value 0.856 | S. cerevisiae deletion strains, locus YNL322C, strain KRE1, stronger effect = lower value 0.876 | S. cerevisiae deletion strains, locus YNR049C, strain mso1, stronger effect = lower value 0.822 | S. cerevisiae deletion strains, locus YNR052C, strain pop2, stronger effect = lower value 0.821 | S. cerevisiae deletion strains, locus YOL147C, strain pex11, stronger effect = lower value 0.765 | S. cerevisiae deletion strains, locus YOR001W, strain rrp6, stronger effect = lower value 0.8 | S. cerevisiae deletion strains, locus YOR061W, strain CKA2, stronger effect = lower value 0.852 | S. cerevisiae deletion strains, locus YOR069W, strain VPS5, stronger effect = lower value 0.864 | S. cerevisiae deletion strains, locus YOR070C, strain gyp1, stronger effect = lower value 0.802 | S. cerevisiae deletion strains, locus YOR080W, strain dia2, stronger effect = lower value 0.855 | S. cerevisiae deletion strains, locus YOR083W, strain WHI5, stronger effect = lower value 0.767 | S. cerevisiae deletion strains, locus YOR106W, strain vam3, stronger effect = lower value 0.745 | S. cerevisiae deletion strains, locus YOR136W, strain idh2, stronger effect = lower value 0.893 | S. cerevisiae deletion strains, locus YOR144C, strain elg1, stronger effect = lower value 0.812 | S. cerevisiae deletion strains, locus YOR184W, strain ser1, stronger effect = lower value 0.578 | S. cerevisiae deletion strains, locus YOR231W, strain MKK1, stronger effect = lower value 0.644 | S. cerevisiae deletion strains, locus YOR265W, strain rbl2, stronger effect = lower value 0.828 | S. cerevisiae deletion strains, locus YOR270C, strain vph1, stronger effect = lower value 0.565 | S. cerevisiae deletion strains, locus YOR290C, strain snf2, stronger effect = lower value 0.716 | S. cerevisiae deletion strains, locus YOR316C, strain cot1, stronger effect = lower value 0.79 | S. cerevisiae deletion strains, locus YPL051W, strain arl3, stronger effect = lower value 0.656 | S. cerevisiae deletion strains, locus YPL078C, strain atp4, stronger effect = lower value 0.646 | S. cerevisiae deletion strains, locus YPL240C, strain hsp82, stronger effect = lower value 0.831 | S. cerevisiae deletion strains, locus YPL241C, strain CIN2, stronger effect = lower value 0.852 | S. cerevisiae deletion strains, locus YPL256C, strain CLN2, stronger effect = lower value 0.643 | S. cerevisiae deletion strains, locus YPR119W, strain clb2, stronger effect = lower value 0.779 | S. cerevisiae deletion strains, locus YPR163C, strain tif3, stronger effect = lower value 0.784 | S. cerevisiae deletion strains, locus YPR167C, strain met16, stronger effect = lower value 0.805 | S. cerevisiae deletion strains, strain wtn01, stronger effect = lower value 0.8 | S. cerevisiae strains, strain wild type, stronger effect = lower value 0.857
inactive: S. cerevisiae deletion strains, locus YKL068W, stronger effect = lower value 0.954 | S. cerevisiae deletion strains, locus YLR357W, strain rsc2, stronger effect = lower value 0.93 | S. cerevisiae deletion strains, locus YNL250W, strain rad50, stronger effect = lower value 0.941 | S. cerevisiae deletion strains, locus YOL006C, strain TOP1, stronger effect = lower value 0.656 | S. cerevisiae deletion strains, locus YOL012C, strain htz1 0.632 | S. cerevisiae deletion strains, locus YPL055C, strain LGE1, stronger effect = lower value 0.794 | S. cerevisiae deletion strains, locus YPL106C, strain sse1, stronger effect = lower value 0.985 | S. cerevisiae deletion strains, locus YPR141C, strain kar3, stronger effect = lower value 0.95
